Data taken from PubChem BioAssay AID2130 (The Scripps Research Institute Molecular Screening Center, 2009).
The whole screen tested about 320,000 compounds, of which about 1,700 (0.53%) were called active. For the sample, actives were picked, then their nearest neighbours and some compounds at random. Unmarked numbers belong to inactive results.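 The calls were made as follows: active = inhibition above the campaign mean of all compounds plus 3 SD (cut at about 26% in these data); inactive = the rest.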

Each compound was assayed against Protein phosphatase methylesterase 1 (Homo sapiens) (UniProt Q9Y570) (assay: PME-1 inhibitors via competitive probe labeling, primary screen, biochemical, fluorescence polarization, FP-Rh probe, HTS (AID 2130;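 also: competitive labeling of PME-1 active site by serine hydrolase directed probe; 0% = PME-1 with DMSO and 100% = wells lacking PME-1 enzyme; inhibitors block probe labeling so polarization falls and inhibition rises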)). Conditions: recombinant PME-1, FP-Rh probe fluorescence polarization; at 5.9 µM; stronger effect = higher value.
Sequence of Protein phosphatase methylesterase 1 (Homo sapiens) (Q9Y570 whole entry, looked up): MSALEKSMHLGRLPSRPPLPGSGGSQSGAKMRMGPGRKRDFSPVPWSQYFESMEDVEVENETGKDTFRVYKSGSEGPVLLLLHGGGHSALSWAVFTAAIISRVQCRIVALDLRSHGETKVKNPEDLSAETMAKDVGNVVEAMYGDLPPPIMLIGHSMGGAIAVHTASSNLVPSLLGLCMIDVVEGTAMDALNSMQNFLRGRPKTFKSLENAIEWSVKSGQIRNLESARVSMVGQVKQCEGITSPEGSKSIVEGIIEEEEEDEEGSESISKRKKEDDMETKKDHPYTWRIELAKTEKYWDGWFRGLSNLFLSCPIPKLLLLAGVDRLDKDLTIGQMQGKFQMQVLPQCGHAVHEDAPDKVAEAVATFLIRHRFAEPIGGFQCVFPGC

| Structure (SMILES) | inhibition |
| --- | --- |
| O=C(NCCc1c[nH]c2ccccc12)c1cccc(Br)c1 | 4.14% |
| O=C(Oc1cccc(N2C(=O)C3C4c5ccccc5C(c5ccccc54)C3C2=O)c1)c1ccco1 (stereo not given) | 2.64% |
| O=S(=O)(c1cnccc1N1CCN(/N=C/c2ccc(Br)cc2)CC1)N1CCCCC1 | 1.2% |
| O=C(CNCc1cccs1)Nc1cc(S(=O)(=O)N2CCCC2)ccc1Cl | 22% |
| CC(=O)c1ccc(OCC(O)CN2CCN(S(=O)(=O)c3cccc(Br)c3)CC2)cc1 (stereo not given) | 7.43% |
| COc1ccc(CCNC(=O)/C(C#N)=C2\N=C(NC(=O)c3cccs3)c3ccccc32)cc1 | 28.2% (active) |
| CCOC(=O)C1Sc2[nH]c(=O)sc2C(c2ccc(Cl)cc2)C1C(=O)OCC (stereo not given) | 9.44% |
| CCOC(=O)c1ccc(Nc2cc3ccccc3c(=O)[nH]2)cc1 | 51.5% (active) |
| COc1cc(/C=N/Nc2nc3ccccc3s2)ccc1O | 45.3% (active) |
| CCc1ccc(C(=O)CSc2nnc(C)c(=O)[nH]2)cc1 | -6.05% |
| Cc1ccc(C2C3=C(Nc4[nH]n(-c5ccccc5)c(=O)c42)c2ccccc2C3=O)cc1 (stereo not given) | 36.4% (active) |
| CN(Cc1c(F)cccc1Cl)S(=O)(=O)c1cccs1 | 4.21% |
| Cc1cc(C(=O)OCC(=O)Nc2ccc(F)c(F)c2)c(C)o1 | -2.42% |
| CCc1noc(C)c1C(=O)Nc1nc2ccc(OC)cc2s1 | 2.67% |
| CC(=O)N/C(=C/c1ccc(Cl)cc1)C(=O)NCCc1c[nH]c2ccccc12 | 1.47% |
| Cc1cccc(COc2ccccc2/C=N/Nc2ccc([N+](=O)[O-])cc2)c1 | 11.9% |
| Cc1ccccc1N1CC(C(=O)Nc2ccc3c(c2)OCO3)CC1=O (stereo not given) | 0.7% |
| COc1ccc(Nc2nc(-c3cccnc3)nc3ccccc23)cn1 | 0.55% |
| Cc1cc(C)c(C)c(S(=O)(=O)Nc2ccc(O)cc2)c1C | 6% |
| O=S(=O)(NCCc1ccc(Cl)cc1)c1cccs1 | 6.08% |
| C=CCCC(=O)Nc1nc(C)c(-c2csc(Nc3ccc(Cl)cc3)n2)s1 | 28.8% (active) |
| N#CCCN(C(=O)COC(=O)C1CCN(c2ccc(C(F)(F)F)cn2)CC1)c1ccc(F)cc1 | 1.79% |
| COc1ccnc(Oc2ccccc2)c1-c1ncn[nH]1 | 3.26% |
| CC[N+](C)(CC)CCC[n+]1c(-c2ccccc2)c2cc(N)ccc2c2ccc(N)cc21 | 54.4% (active) |

| Structure (SMILES) | inhibition |
| --- | --- |
| COc1ccccc1-c1sc2ccccc2c1-c1ccc(Br)nc1 | -9.82% |
| Cc1c(C(=O)N2CCCC2)c(S(=O)(=O)NCC(C)c2ccccc2)c(C)n1C (stereo not given) | 4.76% |
| COc1ccc(NS(=O)(=O)c2cc(C(=O)Nc3ccccc3C(=O)O)ccc2C)cc1 | -3.94% |
| FC(F)(F)c1cccc(-c2nc(COc3ccc(Cl)cc3Cl)no2)c1 | -0.04% |
| COc1cc(/C=N/NC(=O)c2ccc(N3CCCC3=O)cc2)ccc1O | 5.91% |
| Cc1ccc(NS(=O)(=O)c2ccc(N/N=C/c3ccccc3OCC(=O)O)c([N+](=O)[O-])c2)c(C)c1 | 78.2% (active) |
| CC(=O)Nc1nc(C)c(-c2csc(Nc3ccc(S(N)(=O)=O)cc3)n2)s1 | -2.64% |
| COCCOC(=O)c1sc(=S)n(CCOC)c1N | 35% (active) |
| COc1ccccc1-c1c(C)nn2c(C)c(C(C)=O)cnc12 | -0.93% |
| COc1ccc(NC(=O)CCCNC(=O)Cn2cnc3sc4c(c3c2=O)CCCC4)cc1OC | 3.69% |
| CCOc1cc(C(=O)Nc2c(C)ccc3nsnc23)cc(OCC)c1OCC | -3.07% |
| COc1cccc(C2Nc3cccc4cccc(c34)N2)c1 | 14.7% |
| CCCCN1C(N)=NC[C@@H]1CC1CCCCC1 | -2.94% |
| CCOc1ccc(S(=O)(=O)N(CC(=O)NCC(F)(F)F)Cc2ccco2)cc1 | -1.32% |
| COCCN(C(=S)Nc1cccc(Cl)c1C)C(C)c1ccco1 (stereo not given) | -13.2% |
| Cc1ccc(-c2ccnc3nc(Sc4ncc(C(F)(F)F)cc4Cl)nn23)cc1 | -0.19% |
| COC(=O)COc1cccc2c(=O)n(CC(=O)NCc3ccccc3)ccc12 | -7.45% |
| COc1cccc(C(=O)Nc2nnc(S(=O)(=O)N3CCCCC3)s2)c1 | -0.5% |
| Cc1cccc(Nc2nc(-c3ccccc3)cs2)n1 | 9.05% |
| CCOC(=O)Cc1c(C)nc2c(C#N)c(C)nn2c1C | -0.83% |
| CN(CCc1ccccn1)S(=O)(=O)c1ccc2c3c(cccc13)C(=O)N2 | 7.3% |
| O=S(=O)(NC1CCCC1)c1ccc(-n2cnnn2)cc1 | -6.91% |
| Oc1ccc(C2Nc3cccc4cccc(c34)N2)cc1 | 53.6% (active) |
| COc1cccc(CNC(=O)CN2C(=O)NC(Cc3ccccc3)(c3ccccc3)C2=O)c1 (stereo not given) | -2.37% |

| Structure (SMILES) | inhibition |
| --- | --- |
| O=C(NCc1cccs1)C1CCN(S(=O)(=O)c2ccc3c(c2)OCCO3)CC1 | 10.8% |
| Cc1ccccc1CCN(CC(=O)NC1CCCCC1)C(=O)c1csnn1 | 3.53% |
| O=C(N/N=C/c1cccnc1)c1cc2ccccc2cc1O | 12.5% |
| Cc1ccc(-c2csc(-c3c[nH]c4ccccc34)n2)cc1 | 27.5% (active) |
| Cc1[nH]c2c(C(=O)N3CCCC(CCC(=O)NCc4ccccc4F)C3)cccc2c1C (stereo not given) | 28.6% (active) |
| O=c1[nH]c2cccnc2n1-c1ccc([N+](=O)[O-])cc1 | 5.31% |
| CCC(C(=O)NC1CCCC1)N(C(=O)Cn1nnc(-c2ccc(C)o2)n1)c1ccc(OC)c(OC)c1 (stereo not given) | 2.08% |
| Cc1nc2ccccc2nc1N/N=C/c1ccc(O)cc1O | 36.9% (active) |
| Cc1ccc(C2Nc3cccc4cccc(c34)N2)cc1 | 1.72% |
| COC(=O)C1=C(C)NC(=S)NC1c1ccc(OCC(=O)N2CC(C)OC(C)C2)c(OC)c1 (stereo not given) | 4.05% |
| Cc1occc1C(=O)NC1CCCN(Cc2ccc(CC(C)C)cc2)C1 (stereo not given) | 5.69% |
| CS(=O)(=O)N(CC(=O)Nc1ccc(F)cc1F)c1cccc([N+](=O)[O-])c1 | -2.56% |
| COc1ccc(C(=O)Nc2ccccc2C(=O)N/N=C/c2ccc(O)c(OC)c2)cc1 | 33.6% (active) |
| CCN1CCN(C(=O)N[C@@H](C(=O)N[C@@H]2C(=O)N3C(C(=O)O)=C(CSc4nnnn4C)CS[C@H]23)c2ccc(O)cc2)C(=O)C1=O | 1.33% |
| CCO[C@H]1OC(C(=O)N2CCN(Cc3ccccc3)CC2)=C[C@@H](c2cn(C(C)=O)c3ccccc23)[C@@H]1CCCO | 10.4% |
| O=c1c2sccc2nc(SCc2cc(=O)n3ccccc3n2)n1-c1ccc(Br)cc1 | 6.68% |
| COc1ccc(C2Nc3ccccc3C(=O)N2c2ccc(F)cc2)cc1Cn1nnc2ccccc21 (stereo not given) | 30.4% (active) |
| COC(=O)CSc1nc2c(c(C3CC=CCC3)c1C#N)CCC2 (stereo not given) | -1.86% |
| CCCCN(CCCC)CCNC(=O)CN1C(=O)COc2ccc(S(=O)(=O)N3CCOCC3)cc21 | -2.01% |
| COc1ccc(CNC(=O)COc2ccccc2C(=O)c2cnn(-c3ccccc3)c2)cc1OC | -5.4% |
| O=C(CCn1nnc2ccccc21)OCC(=O)c1ccc([N+](=O)[O-])cc1 | -1.86% |
| Cc1ccc2nc(SCC(=O)N3CCN(c4ccccc4)CC3)nc(=O)n2c1 | 11.8% |
| Cc1ccc(-n2c(SCC(=O)N3CCC(C(=O)O)CC3)nc3ccccc3c2=O)cc1C | 5.62% |
| CCOC(=O)c1c(C)oc2ccc(OCC(=O)N(CC)CC)cc12 | -5.01% |

| Structure (SMILES) | inhibition |
| --- | --- |
| COc1cc2ccccc2cc1C(=O)Nc1ccc(NC(=O)c2cccs2)cc1 | -34% |
| CC(=O)Nc1cccc(Nc2nc(-c3cccs3)nc3ccccc23)c1 | -31.9% |
| COc1ccccc1-c1sc2ccccc2c1-c1ccc(C(C)=O)cc1 | 33.6% (active) |
| Cc1ccc(NC(=O)Cc2nnc(SCC(=O)Nc3nncs3)n2C)cc1 | 5.14% |
| Clc1ccc(-c2cc(COc3ccccc3)no2)cc1Cl | -8.92% |
| Oc1ccc(/C=N/Nc2nc(-c3ccccc3F)nc3ccccc23)c(O)c1 | 55% (active) |
| Cc1ccc(Cn2nnc3c(=O)[nH]c(C4CCN(S(=O)(=O)/C=C/c5ccccc5)CC4)nc32)cc1 | 31.4% (active) |
| CC(C)(C)C(=O)N(Cc1ccccc1)c1ccccn1 | -3.74% |
| COc1cccc(N2C(=O)CC(N3CCc4ccccc4C3)C2=O)c1 (stereo not given) | 1.67% |
| CCc1ccc(NC(=O)CN2C(=O)COc3ccc(S(=O)(=O)N4CCCC4)cc32)cc1 | -0.43% |
| O=C(CCC1CCCN(Cc2ccc(O)c(Cl)c2)C1)NCc1ccccc1F (stereo not given) | -1.64% |
| CCCOc1ccc(CNC(=O)C2CCN(c3nn4c(=O)cc(C)nc4s3)CC2)cc1 | -0.67% |
| Clc1ccc(Nc2nc(-c3cccs3)cs2)nc1 | 14.9% |
| CCOC(=O)c1c(C)oc(C)c(C(=O)OCC)c1=O | 2.67% |
| CC(=O)N1CCc2c(sc(NC(=O)CCS(=O)(=O)c3ccccc3)c2C#N)C1 | -1.35% |
| O=C(C(=O)N1CCc2ccccc2C1)c1c[nH]c2ccccc12 | -0.44% |
| CCOc1[nH]n(-c2ccc(Cl)cc2)c(=O)c1C=Nc1ccc(O)cc1 | 14.7% |
| COc1ccc2nc(NC(=O)c3ccc(Br)s3)sc2c1 | -12.8% |
| FC(F)(F)c1nc2ccccc2nc1N/N=C/c1ccc(Cl)cc1 | 2.4% |
| Oc1ccc(N=Cc2sc3ccccc3c2Cl)cc1 | 14.5% |
| CC(C)(C)OC(=O)NNc1c2ccccc2nc2ccccc12 | 17.6% |
| O=c1nc(N2CCOCC2)nc2n1CCO2 | 0.45% |
| CC(=O)NC1=NN(C(C)=O)C(C)(c2ccc(Cl)s2)S1 (stereo not given) | -1.89% |
